Compound activity (PubChem)
The sample as a whole holds a higher share of hits than the screen did.
Cycloheximide cs – affects cycloheximide protein synthesis inhibition readout, counter-screen | cell reporter, cycloheximide protein synthesis inhibition counterscreen | hit rate 12% among 300,000 | max response, %; in the data active = max response mostly above about 13%, no sharp cut-off; inactive = mostly below about 14%; also: read at 38.3 µM for the half of the compounds with a filed dose
Shiga toxin inh – blocks Shiga toxin action in Vero cells; hit rate 9.2% among 290,000; inhibition, % at 38.7 µM; AID 2315; Vero cells, Shiga toxin protein synthesis inhibition reporter; in the data active = inhibition mostly above about 28%, no sharp cut-off; inactive = mostly below about 43%
MARV entry inh – Marburg virus entry inhibition; Marburg virus pseudotyped entry inhibition, cell reporter; Potency, µM (titrated, usually from 37.8 µM), most hits filed as inhibitors; hit rate 1.8% among 300,000; AID 540276; calls by dose curve; tested in HEK293 cells
Lassa entry inh – inhibitors of Lassa virus binding or cell entry. Lassa virus pseudotype entry inhibition, cell reporter. Potency, µM (top dose mostly 37.9 µM), usual class: inhibitors. hit rate 1.2% among 300,000; calls by dose curve; tested in HEK293 cells; also: nearly all actives have a fitted effect of over 50% in size
AMA1 RON2 block – inhibitors of Plasmodium falciparum AMA1-RON2 interaction; AlphaScreen AMA1-biotinylated RON2 peptide binding; Potency, µM (top dose mostly 58.2 µM), usual class: inhibitors; hit rate 0.2% among 360,000; AID 720542; active = well fitted inhibition curve with a large enough effect; inconclusive = small, poorly fitted or top-dose-only effect; inactive = no such curve, though single readings can be large or run the other way; also: nearly all actives have a fitted effect of over 45% in size
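AMA1 (3D7) with his tag at 25 nM final met compounds first, then biotinylated RON2 peptide at 25 nM; detection used donor plus acceptor beads, 10 µg/mL apiece, read by AlphaScreen after 30 min at room temperature.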
Large screens that a line does not name were inactive.

O=C(CNCCc1ccc(Cl)cc1)Nc1ccc(C(=O)N2CCCCC2)cc1	MARV entry inh 11µM, Lassa entry inh inconclusive
Cc1ccc(-c2nc(CSCC(=O)N3CCOCC3)c(C)o2)cc1	Shiga toxin inh 73
O=C1CNC(=S)N1c1nc(-c2ccccc2)cs1	Cycloheximide cs 23, Shiga toxin inh 39, MARV entry inh inconclusive
O=C(Nc1nc(-c2ccccn2)cs1)C1COc2ccccc2O1 (stereo not given)	none (no result: MARV entry inh, Lassa entry inh)
Cc1ccc(-n2nnnc2SCC(=O)c2cc(C)n(-c3cc(C)on3)c2C)cc1	Lassa entry inh 12µM
O=C(CCOc1ccccc1F)N1CCN(c2ccccc2O)CC1	Cycloheximide cs 31, Shiga toxin inh 70, MARV entry inh inconclusive
COc1ccc(-n2nc(C)c3c(=O)c4c([nH]c32)CCCC4)cc1	none (no result: MARV entry inh, Lassa entry inh)
O=S(=O)(c1ccc2nc(Nc3ccccc3)ccc2c1)N1CCCCC1	Cycloheximide cs 14, MARV entry inh inconclusive
CC1=C[S+](=O)([O-])CC1SC1=NC2C=CC=CC2=N1 (stereo not given)	none (no result: Cycloheximide cs, Shiga toxin inh, Lassa entry inh, AMA1 RON2 block)
Cc1cc(=O)c2ccccc2n1CC(=O)NCc1ccccc1	MARV entry inh 10µM, Lassa entry inh inconclusive
COc1ccc(OC)c(S(=O)(=O)NCc2ccccn2)c1	none (no result: MARV entry inh, Lassa entry inh)
COc1cccc2c1C(=O)c1c(O)c3c(c(O)c1C2=O)CC(O)(C(C)=O)CC3OC1CC(O)C(O)C(C)O1 (stereo not given)	MARV entry inh 1.4µM, Lassa entry inh inconclusive (no result: Cycloheximide cs, Shiga toxin inh)
O=S(=O)(Nc1ccc(-c2cn3ccsc3n2)cc1)c1ccc2c(c1)OCCO2	Shiga toxin inh 69
CC(=O)/C(N=Nc1cccc(C(F)(F)F)c1)=C(\C)O	none
O=C(NNC(=O)C1CCC1)c1ccc(Cl)cc1	none (no result: MARV entry inh, Lassa entry inh)
COC(=O)c1cnn2c3c(c(C)nc12)CCCC3	Cycloheximide cs 59, Shiga toxin inh 73, MARV entry inh inconclusive
COc1ccc(CNCc2ccc(C(=O)O)s2)cc1	none (no result: Cycloheximide cs, Shiga toxin inh, AMA1 RON2 block)
O=C(NCc1cccs1)c1cc(-c2ccc(O)cc2)on1	Cycloheximide cs 43, Shiga toxin inh 86 (no result: MARV entry inh, Lassa entry inh)
CCOC(=O)c1ccc(-c2ccc(-c3cc(=O)oc4cc(OC)c(OC)c(OC)c34)cc2)cc1	none (no result: MARV entry inh, Lassa entry inh)
O=C(O)c1cccc(S(=O)(=O)Nc2ccc(OCc3ccccc3)cc2)c1	none
O=C1CC(C(=O)N2CCCc3ccccc32)CN1c1ccc(F)cc1 (stereo not given)	Cycloheximide cs 25, Shiga toxin inh 75
O=C(/C=C\Nc1ccc2c(c1)OCO2)c1ccc2c(c1)OCO2	Cycloheximide cs 29.2, Shiga toxin inh 94.6, MARV entry inh inconclusive, Lassa entry inh inconclusive
Cc1ccc(NC(=O)CNC(=O)c2ccco2)cc1Cl	Cycloheximide cs 22.2, Lassa entry inh inconclusive
Cc1cn(S(=O)(=O)c2ccc(F)c(Cl)c2)cn1	none (no result: Cycloheximide cs, Shiga toxin inh, AMA1 RON2 block)
COc1nc(N=C(N)N)nc2ccc(C)cc12	none (no result: Lassa entry inh, AMA1 RON2 block)
COc1ccc(S(=O)(=O)N(CC(=O)NC2CCCCC2)c2ccc(F)cc2)cc1	MARV entry inh inconclusive
CN(C)S(=O)(=O)N1CCC(Oc2ccc(C(=O)N3CCCCCCC3)cc2)CC1	Cycloheximide cs 62, Shiga toxin inh 117
COc1ccc(OCCNc2cc(Cl)ccc2[N+](=O)[O-])cc1	Cycloheximide cs 17
CCOc1ccccc1Oc1c(C)oc2c(CN3CCN(CCO)CC3)c(O)ccc2c1=O	none
O=C(NNC(=O)c1cc(-c2ccccc2)n(-c2ccccc2)n1)c1cccc([N+](=O)[O-])c1	none
O=C(NCc1cccnc1)Nc1ccc(Cl)c(Cl)c1	Cycloheximide cs 26, Shiga toxin inh 59 (no result: MARV entry inh, Lassa entry inh)
Oc1ccccc1C1C=C(c2ccc3c(c2)OCO3)NC(c2cccc(F)c2)N1 (stereo not given)	Cycloheximide cs 58, Shiga toxin inh 96 (no result: MARV entry inh, Lassa entry inh, AMA1 RON2 block)
Cc1ccccc1NC(=O)Nc1csc2c1CCCC2	none (no result: Cycloheximide cs, Shiga toxin inh, Lassa entry inh, AMA1 RON2 block)
Cc1cnc(NC(=O)CCNC(=O)c2ccccc2Cl)s1	MARV entry inh inconclusive
O=C(c1ccc(OC(F)(F)F)cc1)c1ncc[nH]1	Cycloheximide cs 39, Shiga toxin inh 65 (no result: MARV entry inh, Lassa entry inh)
O=C(Nc1ccc(NC(=O)C2CC2)nc1)c1cccc(F)c1	Cycloheximide cs 47, Shiga toxin inh 59
OCCNCCCOc1ccc(Cl)cc1Br	MARV entry inh 20.6µM
O=C(N/N=C/c1cccc([N+](=O)[O-])c1)c1cccc2cc[nH]c12	Cycloheximide cs 28.8, Shiga toxin inh 57.6
N#CC1=C(N)C(C#N)(C#N)[C@H](c2ccoc2)[C@H]2CN(Cc3ccccc3)CC=C12	MARV entry inh 6.3µM
COc1ccc2c(c1OC)C(=O)N(c1cccc(NC(C)=O)c1)C2	Cycloheximide cs 23
O=C(COC(=O)CC1CCCC1)Nc1cc2c(cc1Cl)C(=O)c1ccccc1C2=O	Cycloheximide cs 32, MARV entry inh inconclusive
O=C1C2CCCCN2C(=O)N1CCCCN1CCN(c2ccccc2Oc2ccccc2)CC1 (stereo not given)	none (no result: MARV entry inh, Lassa entry inh)
CCN(CC)S(=O)(=O)c1ccc(/C=C/C(=O)Nc2ccc(Br)cc2F)cc1	MARV entry inh 6.5µM, Lassa entry inh 1.6µM
O=C(c1ccco1)N1CCn2c1nc1ccccc12	Cycloheximide cs 29, Shiga toxin inh 53, MARV entry inh inconclusive
CCC(C)(C)n1nnnc1C(C(C)C)N(Cc1ccco1)Cc1cc2cc3c(cc2[nH]c1=O)OCO3 (stereo not given)	MARV entry inh 16µM
COc1ccc(C(=O)[C@@H]2CC[C@](C)(C(=O)O)C2(C)C)cc1	none (no result: Cycloheximide cs, Shiga toxin inh, MARV entry inh, Lassa entry inh)
COC(=O)c1ccc2nc(NC(=O)CCS(=O)(=O)c3ccccc3)sc2c1	MARV entry inh inconclusive
Cc1cccc2c1cnn2C(=O)Nc1ccccc1Cl	Cycloheximide cs 35.0, Shiga toxin inh 63.5, Lassa entry inh inconclusive
CCC(=O)N1CCN(c2nc3ccc(Br)cc3s2)CC1	Cycloheximide cs 36, Shiga toxin inh 59 (no result: MARV entry inh, Lassa entry inh)
COc1ccc2sc(N(CCCN(C)C)C(=O)c3nc4ccccc4s3)nc2c1	none
CC(C)(C)C(=O)Nc1nnc(Cc2ccccc2)s1	none
Cc1c(/C=C/C(=O)c2ccc(Cl)s2)cnn1C	Cycloheximide cs 27, MARV entry inh inconclusive
COc1ccc(OC)c(N/C=C/C(=O)c2ccc(OC)c(OC)c2)c1	Cycloheximide cs 15, Lassa entry inh inconclusive
Cc1nc(COC(=O)c2ccc(S(=O)(=O)N3CCCC3)cc2)cs1	none
Cc1c(C(=O)NN2CCOCC2)oc2c1ccc1ccccc12	none
Cc1ccc(NC(=O)Cn2c(SCc3ccc(F)cc3)nc3cccnc32)cc1F	none (no result: Cycloheximide cs, Shiga toxin inh, MARV entry inh, AMA1 RON2 block)
NC(=S)NCCC[C@H](N)C(=O)O	none (no result: Cycloheximide cs, Shiga toxin inh, AMA1 RON2 block)
CCCc1ccc(OCc2ccc(C(=O)N3CCCC3)o2)cc1	Cycloheximide cs 22, Shiga toxin inh 149, MARV entry inh inconclusive
